# Measurements published in PubChem BioAssay AID504332 (National Center for Advancing Translational Sciences (NCATS), 2011).
# The campaign covered roughly 350,000 compounds. About 31,000 (8.9%) were called active. A call without a number means that no potency is given here. Inconclusive results (about 15%) are left out. This excerpt belongs to a sample that is enriched for actives. A number with no mark means an inactive call. Calls come from the whole dose curve; as a rule, active = well fitted inhibition curve with a large enough effect; inconclusive = small, poorly fitted or top-dose-only effect; inactive = no such curve, though single readings can be large or run the other way.
# Target: Histone-lysine N-methyltransferase EHMT2 (Homo sapiens) (UniProt Q96KQ7)
# Assay: qHTS Assay for Inhibitors of Histone Lysine Methyltransferase G9a; note: nearly all actives have a fitted effect of over 75% in size
# Conditions: G9a H3K9 monomethylation, AlphaScreen, 2 h; series mostly up to 59 µM
# Outline: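 Methyltransferase reactions run at room temperature for 2 h (20 nM enzyme, 500 nM biotin-H3K9 peptide, 20 uM SAM) after a 15 min compound preincubation; product detected by AlphaScreen beads and anti-H3K9me1 antibody.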
# Potency is the fitted concentration of half-maximal effect.
# Histone-lysine N-methyltransferase EHMT2 (Homo sapiens), sequence (Q96KQ7 913-1193 limits assumed): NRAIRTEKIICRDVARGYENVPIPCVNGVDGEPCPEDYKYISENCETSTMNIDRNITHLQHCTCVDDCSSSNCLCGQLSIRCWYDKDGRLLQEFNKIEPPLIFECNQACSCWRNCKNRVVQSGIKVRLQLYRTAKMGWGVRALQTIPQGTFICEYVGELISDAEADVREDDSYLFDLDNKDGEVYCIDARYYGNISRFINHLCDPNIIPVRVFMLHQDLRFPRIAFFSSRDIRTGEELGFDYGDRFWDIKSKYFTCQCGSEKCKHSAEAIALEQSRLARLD
SMILES,Potency,"activity, negative = inhibition"
Cc1cccc(NC(=O)Cn2c(=O)n(CCC(C)C)c(=O)c3cccnc32)c1,inactive,–
O=C(NCCc1ccccc1)c1ccc2c(c1)N(Cc1ccccc1)C(=O)c1ccccc1S2(=O)=O,inactive,–
O=C(c1ccc(S(=O)(=O)N2CCCC2)cc1)N1CCN(c2ccccc2F)CC1,–,-24.1% [at 102 µM]
COc1ccc(CCNC(=O)CCCn2c(=O)c3ccccc3n(Cc3ccc(F)cc3Cl)c2=O)cc1OC,inactive,–
CN(CC#CCC(c1ccccc1)c1ccccc1)C(C)(C)C,inactive,–
COc1ccc(OCCCC(=O)Nc2cccc(S(=O)(=O)N3CCCCCC3)c2)cc1,–,-48.2% [at 12.7 µM]
O=C(NCc1ccc(Cl)cc1)c1cc(=O)nc2sc(-c3ccccc3)nn12,inactive,–
Cc1cc([N+](=O)[O-])ccc1NC1CCCC1,inactive,–
COc1cccc(CNC(=O)CN2C(=O)NC(Cc3ccccc3)(c3ccccc3)C2=O)c1 (centres undefined),–,-1.58% [at 12.7 µM]
Cc1ccc(N=C2SCCCN2C(=O)c2cccc(N3C(=O)CCC3=O)c2)cc1Cl,–,10.1% [at 0.501 µM]
O=C(Nc1ccccc1F)c1ccc(S(=O)(=O)N2CCCCCC2)cc1,–,62.1% [at 12.7 µM]
O=[N+]([O-])c1ccc(N/N=C/c2ccccc2)cc1,inactive,–
CC1=C(C)CC2C(=O)N(c3cccc4ccccc34)C(=O)C2C1 (centres undefined),7.94 µM (active),–
CCc1ccc(NC(=O)COC(=O)c2cccs2)cc1,–,-8.8% [at 102 µM]
CCOC(=O)N1CCN(C(=O)c2n[nH]c(=O)c3ccccc23)CC1,–,8.06% [at 12.7 µM]
Cc1cccc(NC(=O)c2cc3c(C)nn(-c4ccccc4)c3s2)c1,inactive,–
C[C@H](NC(=O)[C@@H]1Cc2ccccc2CN1C(=O)OC(C)(C)C)C(=O)NC1CCCC1,inactive,–
Cc1cccc(C)c1OCCN1CCOCC1,11.2 µM (active),–
CCCN1C2CCCC1CC(NC(=O)NC13CC4CC(CC(C4)C1)C3)C2 (centres undefined),–,-2.35% [at 0.501 µM]
COc1ccc(C(=O)O/N=C(\N)Cc2ccc(Cl)cc2Cl)cc1OC,inactive,–
COC(=O)c1scc(-c2ccc(C)cc2)c1S(=O)(=O)Nc1cc(Cl)c(OC)cc1OC,inactive,–
COc1ccc(-c2cc(C(=O)N(C)Cc3ccccc3)c3ccccc3n2)cc1,–,18.4% [at 102 µM]
CCN(Cc1ccccc1)S(=O)(=O)c1cc2c3c(c1)CCN3C(=O)CC2,inactive,–
CCN(CC)S(=O)(=O)c1ccc(CNC(=O)CN2C(=O)NC3(CCc4ccccc43)C2=O)cc1 (centres undefined),28.2 µM (active),–

SMILES,Potency,"activity, negative = inhibition"
COc1ccccc1-c1cc2nc(C)c(CCC(=O)NC3CCCCC3)c(C)n2n1,inactive,–
O=C(Nc1cccc(F)c1)NC1CCCc2ccccc21 (centres undefined),–,80.8% [at 102 µM]
COc1ccc(C2CC(c3cccs3)=NN2c2ccc(F)cc2)cc1OC (centres undefined),3.98 µM (active),–
CCc1nnc(SCc2nc(-c3cccc(C)c3)oc2C)c2cc3sc(C)cc3n12,inactive,–
CN(C)S(=O)(=O)c1ccc(NC(=O)COC(=O)Cn2[nH]c(=O)c3ccccc3c2=O)cc1,inactive,–
COC(=O)c1ccc2c(C(C)(C)O)c(C(C)(C)O)[nH]c2c1,inactive,–
COCCNC(=O)C1CCN(S(=O)(=O)c2ccc3c(c2)OCCO3)CC1,–,2.44% [at 0.501 µM]
CCOC(=O)c1cc(NC(=O)c2ccc(F)cc2)c(=O)n2c1oc1ccccc12,inactive,–
Cc1ccc(C2CC(c3cccc(C)c3)n3nc(N)nc3N2)cc1 (centres undefined),inactive,–
Cc1ccc(OCCCC(=O)NC(C)c2ccccc2)c(C)c1 (centres undefined),inactive,–
CC(OC(=O)c1ccc(-n2cnnn2)cc1)C(=O)NCc1ccccc1 (centres undefined),inactive,–
CCOc1ccc(CNCCSc2nnnn2C)cc1,inactive,–
CCCOc1ccc(-c2cccc(NS(=O)(=O)c3ccccc3)c2)nn1,inactive,–
Cn1c(C(=O)Nc2cccc(C(F)(F)F)c2)cc2c(=O)n3ccccc3nc21,inactive,–
COc1cccc(-c2nc(CS(=O)(=O)CC(=O)NCCc3ccc(OC)c(OC)c3)c(C)o2)c1,inactive,–
COc1cccc(NC(=O)CN2C(=O)c3ccccc3Sc3ncccc32)c1,inactive,–
CN(NS(=O)(=O)c1cccs1)c1ncc(C(F)(F)F)cc1Cl,inactive,–
O=C(CC1SC(=Nc2ccccc2)N(Cc2ccccn2)C1=O)Nc1cccc(Cl)c1 (centres undefined),8.91 µM (active),–
Cc1cccc(C(=O)NC(=S)N(C)C2CCCCC2)c1,inactive,–
O=C(c1cccs1)N1CCN(Cc2ccc3c(c2)OCO3)CC1,56.2 µM (active),–
NC(=O)c1ccc(CN2CCC(Cc3ccccc3)CC2)cc1,inactive,–
Nc1nc(SCC(=O)NNc2c(Cl)cc(Cl)cc2Cl)n[nH]1,10 µM (active),–
CSCCC(NC(=O)COc1ccccc1)C(=O)OCCOc1ccc(F)cc1 (centres undefined),inactive,–
COc1ccc(-c2[nH]c3c(c2-c2c(-n4cccc4)n(C)c(=O)n(C)c2=O)c(=O)n(C)c(=O)n3C)cc1,inactive,–

SMILES,Potency,"activity, negative = inhibition"
COc1ccc(OCCn2ccnc2C)cc1,8.91 µM (active),–
CCCCOc1ccc(Cl)cc1CSc1nncn1N,7.08 µM (active),–
COc1ccc(/C=C2\SC(=O)N(CCC(=O)NC3CCS(=O)(=O)C3)C2=O)cc1 (centres undefined),inactive,–
CCOc1cc(-c2nnc(SCC(=O)NC3CCCC3)nc2-c2ccc(OC)c(OCC)c2)ccc1OC,11.2 µM (active),–
O=C(C[n+]1ccccc1)N/N=C/c1ccc(O)cc1,inactive,–
O=C1N/C(=C/c2cccn2-c2ccccc2)C(=O)N1c1cccc(Cl)c1,1 µM (active),–
Cc1cccc(C(=O)Nc2ccc(Oc3cnccn3)cc2)c1,–,-1.31% [at 2.33 µM]
COc1ccc(/C=C2\SC(=S)N(CCC(=O)Nc3cccc(C(=O)O)c3)C2=O)cc1OC,inactive,–
O=C(Nc1ccc(F)cc1)c1cc2c(s1)CCCC2,inactive,–
C=CCN1C(=NC(=O)COc2ccccc2)SC2CS(=O)(=O)CC21 (centres undefined),inactive,–
COc1cc(C(=S)N2CCOCC2)cc(OC)c1OC(=O)c1cc([N+](=O)[O-])cc([N+](=O)[O-])c1,31.6 µM (active),–
CC(=NCc1ccco1)c1c(C(F)(F)F)[nH]n(-c2nc3ccccc3s2)c1=O,–,1.72% [at 12.7 µM]
COC(=O)c1sc2ncccc2c1-n1c(C)ccc1C,inactive,–
O=C(CN1CCSCC1)N/N=C/c1ccc(F)cc1,8.91 µM (active),–
CCOC(=O)[C@H]1[C@H]2COc3ccc(OC)cc3[C@@H]2N2C(=O)c3ccc(F)cc3NC(=O)[C@@]12C,–,22.3% [at 2.33 µM]
Cc1cccc(C(=O)N2CCc3c([nH]c4ccccc34)C2CC(C)C)n1 (centres undefined),inactive,–
CN(C)S(=O)(=O)c1cccc(NC(=O)Cc2ccsc2)c1,inactive,–
COc1cc(C)c(C)cc1S(=O)(=O)N1CCCc2ccccc21,–,87% [at 102 µM]
Cc1ccc(Nc2ccc3cc(S(=O)(=O)N4CCCCC4)ccc3n2)cc1F,inactive,–
CCCCn1c(=O)c(CCC(=O)OCC(=O)Nc2ccc(C)c(Cl)c2)nc2ccccc21,inactive,–
CCOC(=O)CN(Cc1ccc(OC)c(OC)c1)S(=O)(=O)c1ccc(OC)cc1,inactive,–
CC(=O)Nc1ccc(S(=O)(=O)Nc2cc(C)cn(Cc3ccc(C)cc3)c2=O)cc1,44.7 µM (active),–
CCOc1cc(C(=S)N2CCOCC2)ccc1OS(=O)(=O)c1ccc(Br)cc1,inactive,–
Cc1nc(SCC(=O)N2CCN(c3ccccc3)CC2)[nH]c(=O)c1C,inactive,–

SMILES,Potency,"activity, negative = inhibition"
CCOC(=O)c1cc(=O)c2ccc(OCc3ccccc3)cc2o1,inactive,–
Cc1csc2nc(COC(=O)c3ccc(NC(=O)COc4ccccc4F)cc3)cc(=O)n12,–,6.31% [at 12.7 µM]
COc1ccccc1C(=O)NN1C(=O)C2C3C=CC(O3)C2C1=O (centres undefined),35.5 µM (active),–
COc1ccc(/C=C(\C#N)c2c[nH]c3ccccc23)cc1,39.8 µM (active),–
CCn1c(C)c(C)c2cc(C(=O)N3CCN(c4cccc(C)c4C)CC3)ccc21,39.8 µM (active),–
Cc1ccc(-n2c(SCC(=O)N3c4ccccc4Sc4ccccc43)nnc2-c2ccncc2)cc1,inactive,–
COc1ccc(-c2[nH]ncc2CN(Cc2nccn2C)C(C)C)cc1F,inactive,–
CCOC(=O)c1c(NC(=O)CSc2cn(CC)c3ccccc23)sc2c1CCC2,56.2 µM (active),–
Cc1cccn2c(=O)c3cc(C(=O)NC(C)c4ccccc4)c(=N)n(CCCO)c3nc12 (centres undefined),inactive,–
CCC(C)(C)NC(=O)C(c1ccc(OC)cc1)N(C(=O)CCC(=O)Nc1cc(C)on1)c1ccc(OC)cc1OC (centres undefined),inactive,–
CC(C)CC(=O)NC(=S)Nc1cc(C(=O)O)ccc1Cl,inactive,–
Cc1nnc(NCc2ccccc2)c2c1nnn2Cc1ccc(F)cc1,inactive,–
COc1ccc(CNc2nc(-c3ccc(Cl)cc3)nn2C(=O)c2ccccc2)cc1,inactive,–
COC(=O)C1(C)NC(c2ccc(C)cc2)C2C(=O)N(c3ccc(F)cc3)C(=O)C21 (centres undefined),–,7.54% [at 102 µM]
Cc1cccc2sc(N(CCCN(C)C)C(=O)CCS(=O)(=O)c3ccccc3)nc12,22.4 µM (active),–
CC1CCCCN1S(=O)(=O)c1ccc(F)c(C(=O)Nc2ccccc2C(F)(F)F)c1 (centres undefined),inactive,–
CCS(=O)(=O)N1CCC(n2c(C)nc3cccnc32)CC1,inactive,–
COCCN1C(=O)C(=O)/C(=C(/O)c2ccc(S(=O)(=O)N3CCOCC3)cc2)C1c1ccc(O)c(OC)c1 (centres undefined),inactive,–
Cn1c(=O)c2c(nc(NCCNC(=O)c3ccco3)n2Cc2ccccc2F)n(C)c1=O,inactive,–
Cc1ccc2nc(COc3ccccc3NC(=O)Nc3ccc(F)c(Cl)c3)cc(=O)n2c1,inactive,–
CC(C)CN(Cc1c(O)ccc2c(=O)c(-c3ccccc3)coc12)CC(C)C,inactive,–
CCOc1ccc(OCC)c(Nc2nc3ccccc3n3nnnc23)c1,inactive,–
